The text below walks through data of PubChem BioAssay (NCATS).

Records with an inconclusive call do not appear. A number with no mark means an inactive call. Activity calls are given as the source filed them. The call rests on the fitted dose curve; in most records, active means well fitted inhibition curve with a large enough effect; inconclusive means small, poorly fitted or top-dose-only effect; inactive means flat fitted curve, though single readings scatter. Where a SMILES comes first, the peptide text is derived from it. [ ]: non-standard residue; d: D form. ξ: configuration not given here. ξLac(3-iPr) = CC(C)CC(O)C(=O)O; NMeV = CN[CH](C(=O)O)C(C)C; βAla = NCCC(=O)O

The target of experiment [1] is Calcium and integrin-binding protein 1 (Homo sapiens) (UniProt Q99828). The experiment is described as follows: Primary qHTS for Identification of Calcium Integrin Binding Protein 1 (CIB1) Competitor (AID 1508620).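 Further: GST tagged CIB1 binding a fluorescein labelled alphaIIb integrin peptide tracer; top concentration of the series differs between compounds.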 The note with it: CIB1-GST / FITC-alphaIIb peptide fluorescence polarization; series mostly up to 114 µM. A digest of the protocol:
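Fluorescence polarization competition: CIB1-GST (1 uM final) preincubated with compound 15 min at room temperature, then FITC-labeled alphaIIb peptide (100 nM final) added for another 15 min. Polarization read at Ex 480/Em 540.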

Experiment [2] can be described thus: Primary qHTS for inhibitors of nuclear receptor binding SET domain protein 2 (NSD2) in an isogenic RCH-ACV NSD2 p.E1099K mutant (9B) (AID 1645876). Further: nearly all actives have a fitted effect of over 70% in size. Further: potency means the concentration at half of the fitted maximal effect. The note with it: RCH-ACV (leukaemia line) NSD2 E1099K (9B) viability, CellTiter-Glo, 72 h; series mostly up to 44.9 µM. (In general: In qHTS, concentration-response curves come from the screen itself.)
On the % scale 0 is the no-effect control and ±100 the full control effect.

Sequence of Calcium and integrin-binding protein 1 (Homo sapiens) (Q99828 whole entry, looked up): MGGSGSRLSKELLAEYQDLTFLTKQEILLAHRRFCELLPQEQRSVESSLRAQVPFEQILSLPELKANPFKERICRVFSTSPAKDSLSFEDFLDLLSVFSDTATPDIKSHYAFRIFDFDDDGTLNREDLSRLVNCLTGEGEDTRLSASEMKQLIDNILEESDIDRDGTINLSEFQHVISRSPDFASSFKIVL

In the case of `CCOCCn1nc(CC)c2nc(N3CCC(C(=O)O)CC3)nc(Nc3cc(C)ccn3)c21`, the Potency result in experiment [1] and in experiment [2] was “inactive” throughout.

Turning to `CC(C)CC1OC(=O)C2CCCN2C(=O)CCNC(=O)C(Cc2ccccc2)NC(=O)C(C(C)C)N(C)C(=O)C(C(C)C)N(C)C1=O` (stereo not given) (cyclo([ξLac(3-iPr)][NMeV][NMeV]F[βAla]P); configuration not given here), the Potency result in experiment [1] and in experiment [2] was “inactive” throughout.

Take `COc1cc(C(=O)OC[C@@]2(O)CO[C@@H](O[C@H]3[C@H](Oc4ccc(C(=O)O)cc4OC)O[C@H](CO)[C@@H](O)[C@@H]3O)[C@@H]2O)ccc1O`: the Potency entry in experiment [1] and in experiment [2] was “inactive” each time.

With `CC[C@]12C=CCN3CC[C@@]4(c5cc([C@@]6(C(=O)OC)C[C@H]7C[C@@H](C(C)(F)F)CN(Cc8c6[nH]c6ccccc86)C7)c(OC)cc5N(C)[C@H]4[C@@](O)(C(=O)OC)[C@@H]1OC(C)=O)[C@@H]32`, the Potency result in experiment [1] is “inactive”. The Potency in experiment [2] is 139 nM (active).

As for `CC(C)C(C#N)O[C@@H]1O[C@H](CO[C@@H]2O[C@@H](C)[C@H](O)[C@@H](O)[C@H]2O)[C@@H](O)[C@H](O)[C@H]1O` (stereo not given in full), the Potency result in experiment [1] and in experiment [2] was “inactive” throughout.

Take `CC1=C2C(O)C(=O)OC(c3ccoc3)C2(C)CCC1O` (stereo not given): the Potency entry in experiment [1] and in experiment [2] was “inactive” each time.

For `CC1OC(OC2C(CO)OC(OCC3OC(OC(=O)C45CCC(C)(C)CC4C4=CCC6C7(C)CCC(OC8OC(CO)C(O)C(OC9OC(CO)C(O)C(O)C9O)C8O)C(C)(C)C7CCC6(C)C4(C)CC5)C(O)C(O)C3O)C(O)C2O)C(O)C(O)C1OC1OC(CO)C(O)C(O)C1O` (stereo not given), the activity change, negative = inhibition in experiment [1] was -4.16% [at 12.4 µM]. In addition, the activity change, negative = viability loss in experiment [2] was -0.174% [at 9.23 µM].

For the compound `O=C(O)c1ccc(OC2OC(CO)C(O)C(O)C2O)cc1` (stereo not given), the Potency result in experiment [1] and in experiment [2] was “inactive” each time.

As for `CC1=CC(=O)CC2C1(O)CCC(C)C21CC(c2ccoc2)OC1=O` (stereo not given), the Potency entry in experiment [1] and in experiment [2] was “inactive” in each case.

In the case of `C[C@]12C=C[C@@]3(CCC4[C@](C)(CO)CCC[C@@]4(C)C3CC1)C2` (stereo not given in full), the Potency entry in experiment [1] and in experiment [2] was “inactive” throughout.

In the case of `Cc1cc(=O)oc2c(C=O)c(O)ccc12`, the Potency result in experiment [1] was “inactive”. The Potency in experiment [2] is 18300 nM (active).

For `NCc1c[nH]c(=S)n1[C@@H]1CCc2c(F)cc(F)cc2C1`, the Potency entry in experiment [1] and in experiment [2] was “inactive” each time.

On to `CN(C)CCCCC(=O)Nc1ccc(NC(=S)NC(=O)c2ccc(C(C)(C)C)cc2)cc1`, for which the Potency entry in experiment [1] is “inactive”. The Potency in experiment [2] was 1830 nM (active).

For the compound `COc1ccc(CC2C(=O)NC(C)C(=O)N(C)C3Cc4ccc(cc4)Oc4cc(ccc4OC4OC(CO)C(O)C(O)C4O)CC(C(=O)NC(C)C(=O)NC(C)C(=O)N2C)N(C)C3=O)cc1` (stereo not given), the Potency result in experiment [1] was “inactive”. Besides, in experiment [2], the Potency was 13.8 nM (active).

Turning to `CC(C)=CCC[C@](C)(O[C@@H]1O[C@H](CO)[C@@H](O)[C@H](O)[C@H]1O)[C@H]1CC[C@]2(C)[C@@H]1[C@H](O)CC1[C@@]3(C)CC[C@H](O)C(C)(C)C3[C@@H](O[C@@H]3O[C@H](CO)[C@@H](O)[C@H](O)[C@H]3O)C[C@]12C` (stereo not given in full), the Potency result in experiment [1] and in experiment [2] was “inactive” in each case.

In the case of `CC1(C)CCCC2(C)C1C(O)C=C(CO)C2(O)CO` (stereo not given), the Potency entry in experiment [1] and in experiment [2] was “inactive” each time.

For the compound `C/C=C(/COC(=O)/C(C)=C/C)C(=O)OC(CC)c1ccc(OC)c(OC)c1` (stereo not given), the Potency result in experiment [1] and in experiment [2] was “inactive” throughout.

Take `CC(=O)c1c(O)cc(O[C@@H]2O[C@H](CO)[C@@H](O)[C@H](O)[C@H]2O)cc1O`: the Potency entry in experiment [1] and in experiment [2] was “inactive” each time.

`Nc1nc2c(ncn2[C@@H]2O[C@H](CO)[C@@H](O)[C@H]2O)c(=O)[nH]1`: the Potency entry in experiment [1] and in experiment [2] was “inactive” each time.

In the case of `C/C(=C\CCC1(C)C2CCC(C2)C1(C)O)C(=O)O` (stereo not given), the Potency result in experiment [1] and in experiment [2] was “inactive” each time.

Take `C#CC[C@H](c1nc2cc(Cl)ccc2c(=O)n1Nc1ccccc1)N(CCCN)C(=O)c1cccc(Cl)c1F`: the Potency result in experiment [1] is “inactive”. Besides, the Potency in experiment [2] is 372 nM (active).

On to `C[C@H]1CC(=O)Nc2cccc(-c3cnn(C(C)(C)C)c3)c2N1`, for which the Potency entry in experiment [1] and in experiment [2] was “inactive” throughout.

As for `CC(C)=CCC/C(C)=C/CO[C@@H]1O[C@H](CO)[C@@H](OC(=O)/C=C/c2ccc(O)cc2)[C@H](O[C@@H]2O[C@@H](C)[C@H](O)[C@@H](O)[C@H]2O)[C@H]1O`, the Potency result in experiment [1] and in experiment [2] was “inactive” throughout.

For `CC(C)CCC1(O)C(=O)C(C)(C)C(O[C@@H]2O[C@H](CO)[C@@H](O)[C@H](O)[C@H]2O)C(C)(C)C1O` (stereo not given in full), the Potency entry in experiment [1] and in experiment [2] was “inactive” in each case.

On to `CNC(=O)c1ccccc1Nc1nc(Nc2ccc3c(c2OC)CCC[C@@H](N2CCN(CCO)CC2)C3)ncc1Cl`, for which, in experiment [1], the Potency entry was “inactive”. The Potency in experiment [2] was 6610 nM (active).

With `O=C1C=CC2OC(c3ccccc3)C(O)C2O1` (stereo not given), in experiment [1], the Potency result is “inactive”. In experiment [2], the Potency is 5780 nM (active).

As to `CC1=CC(=O)C(=C(C)C)CC2C1CCC2(C)O` (stereo not given), the Potency result in experiment [1] and in experiment [2] was “inactive” each time.

For the compound `CNC12CC3C[C@@](C)(C1)C[C@](C)(C3)C2`, the Potency entry in experiment [1] and in experiment [2] was “inactive” in each case.

As to `Cc1nc(Nc2n[nH]c3c2CN(C(=O)NC(CN(C)C)c2ccccc2)C3(C)C)c2sccc2n1` (stereo not given), in experiment [1], the Potency result is “inactive”. In addition, the Potency in experiment [2] is 6.5 nM (active).

As to `CCC(O)C(C)C1CCC(C(C)C(=O)O)O1` (stereo not given), the Potency result in experiment [1] and in experiment [2] was “inactive” in each case.

For the compound `C=C[C@@](C)(O)CC/C=C(\C)C(=O)O[C@@H]1[C@@H]2O[C@]2(C)[C@H]2[C@H](O[C@@H]3O[C@H](CO)[C@@H](O)[C@H](O)[C@H]3O)OC=C[C@@]12O`, the Potency result in experiment [1] and in experiment [2] was “inactive” throughout.

For the compound `O=C1NC2CCc3nc4ccccc4c(=O)n3C2=Nc2ccccc21` (stereo not given), the Potency result in experiment [1] and in experiment [2] was “inactive” in each case.

For `C=CC1C(OC2OC(CO)C(O)C(O)C2O)OC=C2C(=O)N3C(C(=O)O)Cc4c([nH]c5ccccc45)C3CC21` (stereo not given), the Potency entry in experiment [1] and in experiment [2] was “inactive” throughout.

As to `C=C(CO[C@@H]1O[C@H](CO[C@@H]2OC[C@](O)(CO)[C@H]2O)[C@@H](O)[C@H](O)[C@H]1O)C1Cc2cc(C(C)=O)ccc2O1` (stereo not given in full), the Potency result in experiment [1] and in experiment [2] was “inactive” in each case.

On to `CC(O)CCC1C(CO[C@@H]2O[C@H](CO)[C@@H](O)[C@H](O)[C@H]2O)CC(O)CC1(C)C` (stereo not given in full), for which the Potency entry in experiment [1] and in experiment [2] was “inactive” in each case.

As for `CC(=O)OC[C@H]1O[C@H](O[C@]2(CO)O[C@H](CO)[C@@H](OC(=O)/C=C/c3ccccc3)[C@@H]2O)[C@H](O)[C@@H](O)[C@@H]1O`, the Potency entry in experiment [1] and in experiment [2] was “inactive” throughout.

Turning to `C=CC1C(OC2OC(CO)C(O)C(O)C2O)OC=C(C(=O)OC)C1CC1CC(=O)CC(CCc2ccc(O)cc2)O1` (stereo not given), the Potency result in experiment [1] and in experiment [2] was “inactive” in each case.

In the case of `O=C1OCC(c2ccccc2)=C1Cc1ccccc1`, the Potency result in experiment [1] and in experiment [2] was “inactive” in each case.

On to `C=C1CCC2C(C)(C)C(O)CCC2(C)C1CCC(C)CCOC(C)=O` (stereo not given), for which the Potency entry in experiment [1] and in experiment [2] was “inactive” throughout.

Turning to `Nc1ncnc2c([C@@H]3N[C@H](CO)[C@@H](O)[C@H]3O)c[nH]c12`, the Potency result in experiment [1] and in experiment [2] was “inactive” each time.

Turning to `CC12CCC3c4ccc(OC5OC(C(=O)O)C(O)C(O)C5O)cc4CCC3C1CCC2O` (stereo not given), the Potency result in experiment [1] and in experiment [2] was “inactive” in each case.

Turning to `FC(F)(F)c1ccc(Nc2nc(-c3c(C(F)(F)F)nc4ccccn34)cs2)cc1`, in experiment [1], the Potency result was “inactive”. For the same compound, the Potency in experiment [2] was 417 nM (active).

In the case of `CC(Nc1ncnc2nc[nH]c12)c1cc2cccc(Cl)c2c(=O)n1-c1ccccc1` (stereo not given), the Potency entry in experiment [1] was “inactive”. For the same compound, the Potency in experiment [2] is 332 nM (active).

In the case of `C=CC(C)(C)c1[nH]c2ccccc2c1C[C@@H]1NC(=O)[C@H](Cc2c[nH]c3ccccc23)NC1=O`, the Potency entry in experiment [1] and in experiment [2] was “inactive” each time.

With `CC(=O)OCC1(O)CCC2C(COC3OC(CO)C(O)C(O)C3OC(=O)/C=C/c3ccc(O)cc3)=COC(OC(=O)CC(C)C)C21` (stereo not given), the Potency entry in experiment [1] and in experiment [2] was “inactive” in each case.

As for `CC(C)C(N)C(=O)OCCOCn1cnc2c(=O)[nH]c(N)nc21` (stereo not given), the Potency result in experiment [1] and in experiment [2] was “inactive” throughout.

For the compound `COC(=O)C[C@H]1C(C)(C)[C@H](OC(=O)C(C)C)[C@@]2(O)C(=O)[C@]1(C)C1CC[C@]3(C)C(CC(=O)O[C@H]3c3ccoc3)[C@]13O[C@@H]32` (stereo not given in full), the Potency entry in experiment [1] and in experiment [2] was “inactive” in each case.

In the case of `COc1c2c(c(CO)c3c1C(=O)OC3)OC1(C)CCC3(O)C(C)(C)OC(=O)CCC3(C)C1C2` (stereo not given), the Potency entry in experiment [1] and in experiment [2] was “inactive” each time.

Turning to `CC(C)C1=CC2C(CC[C@]2(C)O)[C@](C)(O)CC1` (stereo not given in full), the Potency result in experiment [1] and in experiment [2] was “inactive” throughout.

As for `CC1(C)CC[C@]2(C(=O)OC3OC(CO)C(O)C(O)C3O)CC[C@]3(C)C(=CCC4[C@@]5(C)CC[C@H](OC6OC(C(=O)O)C(O)C(OC7OC(CO)C(O)C(O)C7O)C6O)C(C)(C)C5CC[C@]43C)C2C1` (stereo not given in full), the Potency entry in experiment [1] was “inactive”. Moreover, the activity change, negative = viability loss in experiment [2] was -3.97% [at 9.23 µM].
